Measurements taken from PubChem BioAssay (Tox21).
Several values for one entry are separate records, joined by “and”; a condition that tells them apart may be missing. Equal entries are not always repeated. Records with an inconclusive call do not appear. Some compounds were tested as several samples or in several runs, with calls that do not always agree. Activity calls are given as the source filed them. Unless noted, calls come from the whole dose curve; as a rule, active = well fitted curve in the direction sought with a large enough effect in the repeat runs; inconclusive = weak or mixed curves; inactive = no such curve, though single readings can be large; an effect the other way counts as inactive or inconclusive.

What was measured:
[1] = qHTS assay to identify small molecule antagonists of the estrogen related receptor (ERR) signaling pathway from Tox21 library - cell viability counter screen (AID 1224834); note: nearly all actives have a fitted effect of over 30% in size; note: potency is the fitted concentration of half-maximal effect
How it was run: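 ERR reporter cells were plated 6 h before compound addition, then exposed to test compounds in DMSO for 17.5 h at 37 C. Viability was read as CellTiter-Fluor fluorescence after a 30-minute incubation at 37 C.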

[2] = qHTS assay to identify small molecule agonists of the constitutive androstane receptor (CAR) signaling pathway - cell viability counter screen (AID 1224836); note: nearly all actives have a fitted effect of over 45% in size; note: potency is the fitted concentration of half-maximal effect
How it was run: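 23 h treatment, 37 C, 5% CO2. Cell line: HepG2 stably expressing hCAR with a CYP2B6-2.2kb construct. Co-treatment: PK11195, 0.75 uM final. Read-out: CellTiter-Fluor fluorescence intensity.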

[3] = qHTS assay to identify small molecule antagonists of the constitutive androstane receptor (CAR) signaling pathway - cell viability counter screen (AID 1224837); note: nearly all actives have a fitted effect of over 45% in size
How it was run: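 HepG2 cells stably expressing hCAR and a CYP2B6-2.2kb reporter were plated and pre-incubated 4 hr at 37 C/5% CO2, then given compounds at 15 concentrations plus 50 nM CITCO (final). After 23 hr, viability was read by CellTiter-Fluor fluorescence.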

[4] = target: Nuclear receptor subfamily 1 group I member 3 (Homo sapiens) (UniProt Q14994); assay: qHTS assay to identify small molecule antagonists of the constitutive androstane receptor (CAR) signaling pathway (AID 1224838); note: nearly all actives have a fitted effect of over 40% in size; note: potency is the fitted concentration of half-maximal effect
How it was run: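 HepG2 cells stably co-transfected with hCAR and a CYP2B6-2.2kb luciferase reporter were seeded 4 h before compound addition at 15 concentrations. Cells were stimulated with 50 nM CITCO (final) for 24 h at 37 C; luciferase luminescence was then read.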

[5] = target: Nuclear receptor subfamily 1 group I member 3 (Homo sapiens) (UniProt Q14994); assay: qHTS assay to identify small molecule agonists of the constitutive androstane receptor (CAR) signaling pathway (AID 1224839); note: nearly all actives have a fitted effect of over 15% in size; note: potency is the fitted concentration of half-maximal effect;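 for activation: HepG2 cells stably carrying human CAR and a CYP2B6 luciferase reporter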
How it was run: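 Compounds tested at 15 concentrations on HepG2 cells stably harbouring hCAR and CYP2B6-2.2kb reporter constructs, co-treated with PK11195 (0.75 uM final), 24 h at 37 C; luminescent reporter signal quantified.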

[6] = qHTS assay to identify small molecule antagonists of the estrogen related receptor signaling pathway with the pleiotropic PPARgamma coactivator (PGC) from Tox21 10K library - cell viability counter screen (AID 1224840; active = well fitted cell-killing curve with a large enough effect in the repeat runs, not every such curve was filed as active; note: nearly all actives have a fitted effect of over 40% in size; note: potency is the fitted concentration of half-maximal effect)
How it was run: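 PGC/ERR cells were seeded at 2,000 cells/well and left 6 hours at 37 C/5% CO2 before pin-tool addition of compounds in DMSO. After 17.5 hours at 37 C, CellTiter-Fluor was added and fluorescence read 30 minutes later.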

[7] = qHTS assay to identify small molecule antagonists of the estrogen related receptor signaling pathway with the pleiotropic PPARgamma coactivator (PGC) from Tox21 10K library (AID 1224841; call rule not given here; note: actives are mostly falling curves and most rising ones were filed inactive; nearly all actives have a fitted effect of over 50% in size)
How it was run: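 PGC/ERR reporter cells were seeded at 2,000 cells/well and held 6 hours at 37 C/5% CO2 before pin-tool addition of compounds in DMSO. After 18 hours at 37 C, One-Glo was added and luminescence read after 30 minutes at room temperature.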

[8] = qHTS assay to identify small molecule agonists of the estrogen related receptor signaling pathway with the pleiotropic PPARgamma coactivator (PGC) from Tox21 10K library (AID 1224842); note: nearly all actives have a fitted effect of over 15% in size
How it was run: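 PGC/ERR reporter cell line, 2,000 cells per well, incubated 6 h at 37 C before 23 nL compound in DMSO was added. After 18 h at 37 C, One-Glo luminescence read following 30 min at room temperature.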

[9] = qHTS assay to identify small molecule agonists of the hypoxia (HIF-1) signaling pathway - cell viability counter screen (AID 1224844; calls by dose curve; note: nearly all actives have a fitted effect of over 50% in size; note: potency is the fitted concentration of half-maximal effect)
How it was run: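 HRE-bla ME-180 cells in medium with 0.5% dialyzed FBS were preincubated 5 hrs at 37C, exposed to compounds for 17 hrs, then viability was read as CellTiter-Glo luminescence after 30 min at room temperature, in the reporter wells.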

[10] = qHTS assay to identify small molecule agonists of H2AX (AID 1224845; active = well fitted activation curve with a large enough effect in the signal ratio in the repeat runs, not every such curve was filed as active; the % refers to the signal ratio)
How it was run: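 Wild-type CHO-K1 cells, plated overnight, exposed 3hr at 37C to 15 concentrations (0.76% DMSO final). Lysed, then HTRF anti-pH2AX (S139) cryptate and anti-H2AX-d2 antibodies, 24 hr room temperature; 665/620 nm emission read.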

[11] = qHTS assay to identify small molecule agonists of the hypoxia (HIF-1) signaling pathway (AID 1224846; active = well fitted activation curve with a large enough effect in the signal ratio in the repeat runs, not every such curve was filed as active; the % refers to the signal ratio)
How it was run: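 HRE-bla ME-180 cells (beta-lactamase reporter under hypoxia response element) were plated at 2,000 cells/well in medium with 0.5% dialyzed FBS, rested 5 hrs, then given compounds in DMSO for 17 hrs at 37C, 5% CO2. Reporter induction was read with CCF4-AM FRET substrate.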

[12] = qHTS assay to identify small molecule agonists of H2AX - cell viability counter screen (AID 1224847; calls by dose curve; note: nearly all actives have a fitted effect of over 30% in size; note: potency is the fitted concentration of half-maximal effect)
How it was run: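 Compounds tested at 15 concentrations were incubated 3 hr at 37C with wild-type CHO-K1 cells; cellular ATP-based luminescence (CellTiter-Glo) indicated viability.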

[13] = qHTS assay to identify small molecule antagonists of the estrogen related receptor (ERR) signaling pathway from Tox21 library (AID 1224848); note: nearly all actives have a fitted effect of over 50% in size
How it was run: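 Luminescent reporter read-out (ONE-Glo) from NTP's ERR cell line after 18 h treatment at 37 C with DMSO-dissolved Tox21 compounds; cells pre-plated 6 h beforehand at 2,000 per well.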

[14] = qHTS assay to identify small molecule agonists of the estrogen related receptor (ERR) signaling pathway from Tox21 library (AID 1224849; calls by dose curve; note: nearly all actives have a fitted effect of over 15% in size); conditions: ERR reporter cell line, ONE-Glo luciferase, 18 h
How it was run: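 ERR reporter cell line (NTP) seeded, rested 6 h at 37 C/5% CO2, then pinned with Tox21 compounds in DMSO. After 18 h at 37 C, ONE-Glo luciferase luminescence was read following 30 min at room temperature.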

[15] = qHTS RealTime-Glo MT Cell Viability Assay in HepG2 cells - 24 hour (AID 1224867); note: nearly all actives have a fitted effect of over 50% in size; note: potency is the fitted concentration of half-maximal effect
How it was run: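 Real-time, nonlytic viability: 600 HepG2 cells/well mixed with NanoLuc enzyme plus prosubstrate; 5 h settle, compound (DMSO) added by pintool; luminescence monitored over 40 h at 37 C.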

[16] = qHTS RealTime-Glo MT Cell Viability Assay in HEK293 cells - 32 hour (AID 1224868); note: nearly all actives have a fitted effect of over 50% in size; note: potency is the fitted concentration of half-maximal effect
How it was run: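 Cells + reagent dispensed (600 cells/well, HEK293) → 5 h at 37 C/5% CO2 → 23 nL compound in DMSO pinned → 40 h at 37 C → luminescence read at 0, 8, 16, 24, 32, 40 h.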

[17] = A CellTox Green Cytotoxicity Assay to monitor cytotoxicity in HEK293 cells - 0 hour (AID 1224869); note: nearly all actives have a fitted effect of over 50% in size
How it was run: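 HEK293 cells premixed with CellTox Green dye were seeded at 600 cells/well and left 5 h at 37 C/5% CO2 before pin transfer of 23 nL compound in DMSO. Fluorescence from dye bound to dead-cell DNA was read during 40 h treatment.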

[18] = target: Thyrotropin receptor (Homo sapiens) (UniProt P16473); assay: qHTS assay to identify small molecule agonists of the thyroid stimulating hormone receptor (TSHR) signaling pathway (AID 1224843; calls by dose curve; note: nearly all actives have a fitted effect of over 45% in size)
How it was run: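 Steps: seed 800 TSHR-HEK293 cells per well; add test compound and hold 30 min at ambient temperature; dispense cAMP-d2 then anti-cAMP cryptate; incubate 1 h at ambient; measure fluorescence intensity.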

[19] = target: Luciferin 4-monooxygenase (Photinus pyralis) (UniProt P08659); assay: qHTS assay to identify small molecule inhibitors of firefly luciferase (AID 1224835); note: nearly all actives have a fitted effect of over 25% in size; note: potency is the fitted concentration of half-maximal effect
How it was run: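 Biochemical qHTS: compounds run as interplate titrations against purified firefly enzyme, with D-luciferin and ATP each at its KM concentration. Light output recorded by CCD imaging.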
% is set by controls: 0 for no effect and ±100 for the full control effect.

Thyrotropin receptor (Homo sapiens), sequence (P16473 whole entry, looked up): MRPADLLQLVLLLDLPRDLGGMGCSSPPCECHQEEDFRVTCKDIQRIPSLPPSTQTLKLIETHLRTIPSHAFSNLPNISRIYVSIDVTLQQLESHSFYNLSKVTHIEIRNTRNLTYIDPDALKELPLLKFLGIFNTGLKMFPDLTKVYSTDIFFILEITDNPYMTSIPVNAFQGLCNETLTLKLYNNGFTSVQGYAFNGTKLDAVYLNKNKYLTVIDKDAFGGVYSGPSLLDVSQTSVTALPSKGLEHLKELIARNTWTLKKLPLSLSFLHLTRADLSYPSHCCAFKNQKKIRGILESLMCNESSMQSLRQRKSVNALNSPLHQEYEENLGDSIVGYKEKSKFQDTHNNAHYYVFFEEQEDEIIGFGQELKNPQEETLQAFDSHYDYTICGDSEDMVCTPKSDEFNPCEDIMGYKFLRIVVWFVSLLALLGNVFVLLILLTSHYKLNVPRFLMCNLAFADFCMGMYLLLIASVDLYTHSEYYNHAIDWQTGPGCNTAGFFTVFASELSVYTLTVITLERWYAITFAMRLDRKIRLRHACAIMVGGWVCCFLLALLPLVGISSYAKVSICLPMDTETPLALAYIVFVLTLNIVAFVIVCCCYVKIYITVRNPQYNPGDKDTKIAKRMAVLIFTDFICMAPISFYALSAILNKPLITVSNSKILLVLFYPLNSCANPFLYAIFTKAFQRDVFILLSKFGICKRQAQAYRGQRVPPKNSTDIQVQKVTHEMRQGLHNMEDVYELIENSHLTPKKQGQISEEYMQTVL
Nuclear receptor subfamily 1 group I member 3 (Homo sapiens), sequence (Q14994 whole entry, looked up): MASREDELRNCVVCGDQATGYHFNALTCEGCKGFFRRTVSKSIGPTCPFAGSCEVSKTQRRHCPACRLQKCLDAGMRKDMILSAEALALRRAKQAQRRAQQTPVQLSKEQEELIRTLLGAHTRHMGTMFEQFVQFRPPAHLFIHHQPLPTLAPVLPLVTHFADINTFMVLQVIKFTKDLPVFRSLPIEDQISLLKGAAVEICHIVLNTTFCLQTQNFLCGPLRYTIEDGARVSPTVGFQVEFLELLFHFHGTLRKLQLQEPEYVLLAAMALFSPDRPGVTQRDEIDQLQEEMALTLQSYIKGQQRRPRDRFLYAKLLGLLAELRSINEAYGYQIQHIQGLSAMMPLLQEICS
Luciferin 4-monooxygenase (Photinus pyralis), sequence (P08659 whole entry, looked up): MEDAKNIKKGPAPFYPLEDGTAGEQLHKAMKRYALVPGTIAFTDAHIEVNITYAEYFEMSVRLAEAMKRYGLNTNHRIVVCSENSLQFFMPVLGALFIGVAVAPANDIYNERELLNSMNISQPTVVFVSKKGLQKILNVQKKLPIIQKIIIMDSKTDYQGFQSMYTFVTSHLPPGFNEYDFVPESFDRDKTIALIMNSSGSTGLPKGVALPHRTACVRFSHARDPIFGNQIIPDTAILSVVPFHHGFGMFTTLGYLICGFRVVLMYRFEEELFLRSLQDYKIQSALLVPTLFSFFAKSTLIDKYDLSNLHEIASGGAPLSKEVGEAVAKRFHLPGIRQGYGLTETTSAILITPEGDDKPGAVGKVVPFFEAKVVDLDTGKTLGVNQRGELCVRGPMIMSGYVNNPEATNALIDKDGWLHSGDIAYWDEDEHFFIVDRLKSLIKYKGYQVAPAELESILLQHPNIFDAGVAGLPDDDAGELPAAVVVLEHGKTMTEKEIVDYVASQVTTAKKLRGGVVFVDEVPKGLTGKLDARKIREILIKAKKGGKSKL

NC(=O)/N=N/C(N)=O
inactive: Potency [1] | Potency [2] | Potency [3] | Potency [4] | Potency [5] | Potency [6] | Potency [7] | Potency [8] | Potency [9] | Potency [10] | outcome [11] | Potency [12] | Potency [13] | activity change, positive = activation ([14]; at 92.4 µM (top of the series)) 0.308% and 1.1% | Potency [15] | Potency [16] | Potency [17]

CCCCCCOC(C)=O
inactive and 27.5 µM (active): Potency [9]
inactive: Potency [1] | Potency [2] | Potency [3] | Potency [4] | Potency [5] | Potency [6] | Potency [7] | Potency [8] | Potency [18] | Potency [10] | outcome [11] | Potency [12] | Potency [13] | activity change, positive = activation ([14]; at 92.4 µM (top of the series)) 8.85% and -7.41% | Potency [15] | Potency [16] | Potency [17]

NCCNCCNCCNCCN
inactive: Potency [1] | Potency [2] | Potency [3] | Potency [4] | Potency [5] | Potency [6] | Potency [7] | Potency [8] | Potency [18] | Potency [9] | Potency [10] | outcome [11] | Potency [12] | Potency [13] | activity change, positive = activation ([14]; at 8.39 µM (top of the series)) 3.41% | activity change, positive = activation ([14]; at 92.4 µM (top of the series)) 2.98% | Potency [15] | Potency [16] | Potency [17]

O=[N+]([O-])c1cc(N(CCO)CCO)ccc1NCCO
inactive: Potency [3] | Potency [6] | Potency [9] | outcome [11] | Potency [15] | Potency [17]
active: Potency [1] 48.5 µM | Potency [19] 28.2 µM and 39.9 µM | Potency [12] 50.4 µM and 50.5 µM

OCC1CCCO1 (stereo not given)
inactive: Potency [1] | Potency [19] | Potency [2] | Potency [3] | Potency [4] | Potency [5] | Potency [6] | Potency [9] | Potency [10] | outcome [11] | Potency [12] | Potency [15] | Potency [16] | Potency [17]

S=c1nc[nH]c2nc[nH]c12
inactive: Potency [19] | Potency [2] | Potency [5] | Potency [6] | Potency [18] | Potency [9] | outcome [11] | Potency [12] | Potency [15] | Potency [17]
active: Potency [4] 1.5 µM and 3.35 µM | Potency [16] 16.9 µM

CC1COc2ccccc2N1C(=O)C(Cl)Cl (stereo not given)
inactive: Potency [4] | Potency [6] | Potency [18] | Potency [9] | Potency [10] | outcome [11] | Potency [12] | Potency [15] | Potency [16] | Potency [17]
active: Potency [2] 27.3 µM | Potency [5] 48.5 µM

Oc1ccc2ccccc2c1
inactive: Potency [1] | Potency [2] | Potency [3] | Potency [6] | Potency [18] | Potency [10] | outcome [11] | Potency [12] | Potency [15] | Potency [16] | Potency [17]
active: Potency [9] 35.5 µM

CC1(C)O[C@@H]2C[C@H]3[C@@H]4C[C@H](F)C5=CC(=O)CC[C@]5(C)[C@H]4[C@@H](O)C[C@]3(C)[C@]2(C(=O)CO)O1
inactive: Potency [1] | Potency [2] | Potency [3] | Potency [6] | Potency [7] | Potency [8] | Potency [18] | Potency [9] | Potency [10] | outcome [11] | Potency [12] | Potency [13] | activity change, positive = activation ([14]; at 42.5 µM (top of the series)) -3.03% | activity change, positive = activation ([14]; at 92.4 µM (top of the series)) -6.71% | Potency [15] | Potency [16] | Potency [17]

O=Nc1ccc(O)cc1
inactive: Potency [1] | Potency [2] | Potency [3] | Potency [4] | Potency [5] | Potency [6] | Potency [18] | Potency [9] | outcome [11] | Potency [12] | Potency [15] | Potency [16] | Potency [17]

CCCCCCCCCCCCN
inactive and 43.6 µM (active): Potency [16]
inactive and 20.1 µM (active): Potency [12]
inactive and 24.5 µM (active): Potency [15]
inactive and 7.7 µM (active): Potency [1]
inactive: Potency [4] | Potency [5] | Potency [18] | Potency [9] | Potency [10] | outcome [11] | Potency [17]
inactive and 12.2 µM (active): Potency [6]

O=C(c1ccc(O)cc1)c1ccc(O)cc1O
active: Potency [5] 27.6 µM and 54.5 µM
inactive: Potency [1] | Potency [2] | Potency [3] | Potency [4] | Potency [6] | Potency [18] | Potency [10] | outcome [11] | Potency [15] | Potency [16] | Potency [17]

O=C1N=C(O)CN1/N=C/c1ccc(-c2ccc([N+](=O)[O-])cc2)o1
inactive: Potency [3] | Potency [4] | Potency [5] | Potency [18] | Potency [9] | Potency [10] | Potency [12] | Potency [15] | Potency [16] | Potency [17]
48.6 µM (active) and inactive: Potency [6]
active: Potency [1] 43.3 µM and 26.6 µM

COC(=O)Nc1nc2ccc(Sc3ccccc3)cc2[nH]1
inactive: Potency [1] | Potency [2] | Potency [3] | Potency [4] | Potency [6] | Potency [18] | Potency [9] | Potency [12] | Potency [15] | Potency [17]
active: Potency [5] 4.33 µM
